Data as given in article PMC4336329 (PLoS ONE, 2015).
In all, about 310,000 compounds went through this assay and about 14,000 (4.5%) showed an effect of 50% or more. Effects have a minus sign here. What follows is part of a selection rich in strong results, with near analogues and random picks from the rest.

The compounds below were run against human ether-à-go-go-related gene (hERG) potassium channel (human, UniProt Q12809) (assay: primary screen, population patch clamp on CHO cells stably expressing hERG; higher = less effect of the substance).
Chain of human ether-à-go-go-related gene (hERG) potassium channel (Q12809 whole entry, looked up): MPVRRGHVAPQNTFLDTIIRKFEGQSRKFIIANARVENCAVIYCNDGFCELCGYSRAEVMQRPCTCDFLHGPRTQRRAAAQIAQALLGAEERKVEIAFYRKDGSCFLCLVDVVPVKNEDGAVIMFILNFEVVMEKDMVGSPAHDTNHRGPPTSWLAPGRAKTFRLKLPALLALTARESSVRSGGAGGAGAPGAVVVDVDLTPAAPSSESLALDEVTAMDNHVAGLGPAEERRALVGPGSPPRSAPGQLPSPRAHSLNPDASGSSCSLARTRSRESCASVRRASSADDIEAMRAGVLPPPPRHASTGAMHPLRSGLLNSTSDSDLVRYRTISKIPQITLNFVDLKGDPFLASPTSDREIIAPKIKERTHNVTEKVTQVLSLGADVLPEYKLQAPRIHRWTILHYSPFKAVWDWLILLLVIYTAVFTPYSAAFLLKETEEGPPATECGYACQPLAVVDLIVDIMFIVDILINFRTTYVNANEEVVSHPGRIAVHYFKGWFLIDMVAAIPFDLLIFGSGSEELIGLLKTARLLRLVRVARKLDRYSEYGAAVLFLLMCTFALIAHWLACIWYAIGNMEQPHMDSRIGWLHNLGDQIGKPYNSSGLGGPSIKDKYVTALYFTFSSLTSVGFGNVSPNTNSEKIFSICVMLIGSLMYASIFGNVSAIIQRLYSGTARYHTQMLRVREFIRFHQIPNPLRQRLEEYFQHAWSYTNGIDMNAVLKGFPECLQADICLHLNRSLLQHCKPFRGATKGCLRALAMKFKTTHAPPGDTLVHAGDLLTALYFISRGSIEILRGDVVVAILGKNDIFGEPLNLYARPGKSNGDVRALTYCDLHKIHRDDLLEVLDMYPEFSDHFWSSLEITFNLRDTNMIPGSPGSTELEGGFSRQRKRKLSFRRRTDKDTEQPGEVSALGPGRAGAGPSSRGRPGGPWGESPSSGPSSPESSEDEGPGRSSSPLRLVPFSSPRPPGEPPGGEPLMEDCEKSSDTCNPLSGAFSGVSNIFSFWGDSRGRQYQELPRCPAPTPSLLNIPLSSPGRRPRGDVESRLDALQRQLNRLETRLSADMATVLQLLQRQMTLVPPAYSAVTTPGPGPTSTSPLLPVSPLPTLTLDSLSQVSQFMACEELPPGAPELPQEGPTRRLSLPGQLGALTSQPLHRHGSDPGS
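Also: peak tail current of the secondary pulse compared with the same well before compound.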

| Compound | hERG current change (%, negative = inhibition) at 10uM |
| --- | --- |
| O=c1[nH]c(=S)n(Cc2ccc(F)cc2)c(O)c1C=NCCCn1ccnc1 | -60.3% |
| CCOC(=O)c1c(NC(=O)Nc2ccc(C)cc2)sc2c1CCN(C)C2 | -47.6% |
| O=C(O)CCCC(=O)N1N=C(c2ccco2)CC1c1ccco1 (stereo not drawn) | 9.6% |
| CN(C)c1ccc(NC(=O)CN2CCN(c3ccc(F)cc3)CC2)cc1 | -4.56% |
| O=C(c1cccc(-c2ccc(O)cc2)c1)N1CCN(c2ccc(F)cc2)CC1 | 23.3% |
| CCc1nc(SCc2ccccn2)c2c(=O)n(C)c(=O)n(C)c2n1 | 0.896% |
| COc1cc2c(cc1OC)-c1cc(OCCN3CCOCC3)nc(=O)n1CC2 | -11.5% |
| CCOC(=O)C(C(=O)NCC1CCCO1)C1CCCCC1 (stereo not drawn) | 12% |
| CCOc1ccc(NS(=O)(=O)c2cc(C(=O)N3CCN(C(C)=O)CC3)ccc2Cl)cc1 | 12.6% |
| O=C(NN1C(=O)C2C3C=CC(C4CC34)C2C1=O)c1ccc(Br)cc1 (stereo not drawn) | 22.8% |
| CCOC(=O)c1cc(-c2ccc3c(c2)OCCO3)nc2c1c(C)nn2CCC#N | 3.85% |
| O=C(COc1ccc(Cl)cc1)N1CCN(Cc2ccc3c(c2)OCO3)CC1 | -52.6% |
| CCC(=O)Nc1cccc(NC(=O)c2cccc([N+](=O)[O-])c2)c1 | -61.2% |
| Cc1cc(OCc2cc(C(=O)N(C)CCCN3CCOCC3)no2)cc(C)c1Cl | -58% |
| Cc1ccc(-c2noc(CSc3nnc(-c4ccncc4)n3-c3ccc(C)cc3)n2)cc1 | -42.9% |
| COC(=O)c1cc(S(=O)(=O)NCc2ccccc2Cl)c[nH]1 | 17.1% |
| CCC/C(O)=C1\C(=O)CC(c2ccccc2)CC1=NCCc1c(C)[nH]c2ccccc12 (stereo not drawn) | -39.3% |
| Cc1ccc2c(CN3CCN(C(=O)c4ccco4)CC3)cc(=O)oc2c1C | -48.6% |
| CCn1cc(C(=O)N2CCc3ccccc32)c(=O)c2cc(S(=O)(=O)N3CC(C)CC(C)C3)ccc21 (stereo not drawn) | -43.8% |
| COc1ccc2c(c1)CC/C2=N\NC(=O)c1ccccc1 | -3.69% |
| O=C(O)C(=O)O.c1ccc(Cc2ccc(OCCCNC3CCCC3)cc2)cc1 | -58.9% |
| COc1ccc2[nH]c(=O)c(-c3nnn(-c4ccccc4)n3)cc2c1 | -1.01% |

| Compound | hERG current change (%, negative = inhibition) at 10uM |
| --- | --- |
| O=S(=O)(c1ccc(Br)cc1)c1nc(-c2ccccc2)oc1N1CCOCC1 | -30.7% |
| CS(=O)(=O)n1nc(-c2cccnc2)nc1NCc1ccccc1 | 43.9% |
| CC1CC(C)CN(CC(=O)c2cccs2)C1 (stereo not drawn) | -9.99% |
| N#Cc1ccc(N2CCN(C(=O)c3cccc(F)c3)CC2)c(F)c1 | -66.8% |
| Cc1nn(C)c(C)c1S(=O)(=O)N1CCCC(C(=O)N2CCN(c3ccc(Cl)cc3)CC2)C1 (stereo not drawn) | -70.4% |
| Cc1ccc(-c2ccc(CO)o2)cc1N | 9.48% |
| COc1ccc2ccccc2c1CN(C)Cc1ccccc1.O=C(O)C(=O)O | -51.7% |
| CN1CCN(C(=O)C(C(=O)c2ccc(F)cc2)n2ccccc2=O)CC1 (stereo not drawn) | -1.24% |
| CCn1cc(C(=O)NCc2ccco2)c(=O)c2cc(S(=O)(=O)N3CC(C)CC(C)C3)ccc21 (stereo not drawn) | -7.3% |
| CCOC(=O)C1(Cc2cccc(Cl)c2)CCCN(C(=O)c2cccc(C)n2)C1 (stereo not drawn) | -1.76% |
| Cc1cc(C)nc(-n2cc(C(=O)c3cc(F)ccc3O)cn2)n1 | 9.85% |
| CCN(CC)C(=O)COC(=O)c1ccc(O)cc1 | 7.43% |
| COc1ccccc1N1CCN(c2cnccn2)CC1 | -2.25% |
| CC(C)c1cc(NCC2CCCO2)n2c(nc3ccccc32)c1C#N (stereo not drawn) | -41% |
| CC1=C(C(=O)OC(C)C)C(c2ccccc2)NC(=S)N1C (stereo not drawn) | 2.43% |
| COc1ccc(N2C(=O)/C(=C/c3ccc(N(C)C)o3)C(=O)NC2=S)cc1 | 3.28% |
| O=C(O)c1cccc2c(/C=N/Nc3ccccn3)c[nH]c12 | -1.13% |
| COc1ccc(CNC(=O)CCc2nnc3ccc(N4CCC5(CC4)OCCO5)nn23)cc1 | 15.1% |
| CC(=O)c1ccc(-c2ccc(C(=O)N3CCN(c4ccc(F)cc4)CC3)o2)cc1 | -16.7% |
| COc1ccc(/C=N\NC(=O)c2ccccc2F)cc1COc1ccc(F)cc1F | 11.7% |
| CC(=O)c1cccc(NC(=O)c2ccc3c(=O)n4c(nc3c2)CCCCC4)c1 | -75.5% |
| COc1ccc(-n2c(Cc3cccn3C)nnc2SCC(=O)Nc2cccc(OC)c2)cc1 | -23.4% |

| Compound | hERG current change (%, negative = inhibition) at 10uM |
| --- | --- |
| CCn1c(CCNC(=O)c2cccs2)nnc1SCC(=O)c1ccc(OC)cc1 | 7.05% |
| CC1CCN(S(=O)(=O)c2ccc([N+](=O)[O-])cc2)CC1 | -3.23% |
| COc1cc2cc(C(=O)N3CCN(Cc4ccc5c(c4)OCO5)CC3)c(=O)oc2cc1OC | -0.572% |
| COc1cc2nc(CN(CCC(C)C)Cc3nc4cc(OC)c(OC)cc4c(=O)[nH]3)[nH]c(=O)c2cc1OC | -2.68% |
| Cc1nn(Cc2ccccc2)c(C)c1NC(=O)CCCn1nc([N+](=O)[O-])c(Cl)c1C | -43% |
| CCN(CC)S(=O)(=O)c1ccc(C)c(NC(=O)COC(=O)CNC(=O)c2ccc(C(C)(C)C)cc2)c1 | 7.12% |
| COC(=O)c1[nH]c2ccc(C)cc2c1NC(=O)CN1CCC(C)CC1 | -8.97% |
| CC(=O)NC(=O)NC1CSCC1OC(C)=O (stereo not drawn) | 15.8% |
| CCN(CC(=O)NC(=O)Nc1ccccc1F)Cc1ccccc1 | 12.4% |
| COc1cccc(C(=O)/C=C/Nc2ccc(S(=O)(=O)Nc3nc(C)cc(C)n3)cc2)c1 | -1.4% |
| O=C(CN1CCN(C(=O)COc2cccc(F)c2)CC1)Nc1ccc(Cl)c(C(F)(F)F)c1 | -60.6% |
| O=C(NNC(=O)c1ccncc1)Nc1ccc([N+](=O)[O-])cc1 | 11.2% |
| CCOc1ccc(NC(=S)NCCN2CCN(Cc3ccccc3)CC2)cc1 | -62.3% |
| Cc1ccc2c(c1)nnn2C1CCN(C(=O)Nc2ccccc2C)CC1 | -22.6% |
| O=C(O)CCCCCNC(=O)CSc1nnc(-c2ccco2)n1-c1ccccc1 | 11.9% |
| COCCSc1ccccc1C(=O)Nc1ccccc1C(C)C | 3.89% |
| CCOC(=O)C1(CC2CCCCO2)CCN(S(=O)(=O)c2cc(C)cs2)CC1 (stereo not drawn) | -59% |
| Cc1cc(Cl)ccc1C(=O)C1CCCN(C(=O)CCN2CCCO2)C1 (stereo not drawn) | -1.54% |
| COC(=O)c1sccc1NC(=S)N1CCCCC1C (stereo not drawn) | -25.6% |
| CCN1CCN(Cc2c(O)ccc3c2O/C(=C\c2ccc(C)cc2)C3=O)CC1 | -35.7% |
| Cn1cccc1-c1nc2ccccc2n1Cc1ccccc1 | -29.1% |
| O=C1N=C(N2CCCC2C(=O)O)S/C1=C\c1ccco1 (stereo not drawn) | 35% |

| Compound | hERG current change (%, negative = inhibition) at 10uM |
| --- | --- |
| CCN(C(=O)CSc1nc2ccccc2c(=O)n1-c1cccc(C)c1)C1CCS(=O)(=O)C1 (stereo not drawn) | -14.9% |
| Cc1ccc(-n2cc(CN(C)Cc3ncc[nH]3)c(-c3cccc(C)c3)n2)cc1 | -34.8% |
| O=C(NCc1ccccc1)/C(=C\c1ccc([N+](=O)[O-])cc1)NC(=O)c1ccco1 | -60.9% |
| O=S1OC(c2ccccc2)c2cc(Cl)ccc21 (stereo not drawn) | 11% |
| Cc1cc(Nc2cccc(Br)c2)c2ccccc2n1 | -86.2% |
| CC(=O)Oc1ccc2c(C)c(CC(=O)N3CCN(C(=O)C4COc5ccccc5O4)CC3)c(=O)oc2c1C (stereo not drawn) | -69.6% |
| O=C(/C=C\c1ccccc1)NCC(=O)N/N=C/c1ccc(O)cc1O | 9.48% |
| COCCN=C1N[C@@H](c2ccccc2)C(C(=O)OC)=C(C)N1Cc1ccccc1 | -16.8% |
| O=C(NCc1cccs1)C(=O)NCC1OCCCN1S(=O)(=O)c1cccs1 (stereo not drawn) | -15.3% |
| O=C(O)CSc1nc2ccc(C(=O)c3ccccc3)cc2[nH]1 | 17.2% |
| COc1ccccc1NC(CC(=O)c1ccccc1)C(=O)OCC(=O)c1ccc(Br)cc1 (stereo not drawn) | -3.81% |
| FC(F)Sc1ccc(-n2cc(-c3ccccc3)[n+]3c2CCC3)cc1.[Br-] | -77.9% |
| COc1ccc(NC(=O)c2sc3nc(C)nc(N4CCN(c5ccccn5)CC4)c3c2C)cc1Cl | -3.04% |
| O=C(Cn1ncc2c(=O)oc3ccccc3c21)N1CCC(N2CCCCC2)CC1 | -5% |
| O=C(c1ccco1)N1CCN(C(=O)c2cc3c(s2)-c2ccccc2OC3)CC1 | -63.9% |
| Clc1ccc(-c2nnc(NCc3ccccc3)c3ccccc23)cc1 | -13.3% |
| Cc1ccc(N2C(=O)c3cccc4c(C(=O)O)ccc(c34)C2=O)cc1 | 8.57% |
| CCOC(=O)C1CCN(CCC(=O)Nc2ccccc2)CC1 | -19.7% |
| O=[N+]([O-])c1ccc(N2CCN(c3ccccc3Cl)CC2)cn1 | -34.3% |
| O=C(CN1C(=O)NC2(CCCCCCC2)C1=O)Nc1ccc(Br)cc1 | 5.19% |
| CN(Cc1ccccc1)S(=O)(=O)c1ccc(OCC(=O)N2CCC(C(N)=O)CC2)cc1 | -2.99% |
